A selection: hits, their analogues and other compounds. The true share with any hit is near 8.8%.
HT1080NT lethal: kills 2HG-producing HT-1080-NT fibrosarcoma cells | HT-1080-NT fibrosarcoma viability, CellTiter-Glo ATP luminescence, 48 h | hit rate 1.6% among 360,000 | Potency, µM (series often up to 46.1 µM), most hits filed as cytotoxic;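 also: NT is the 2HG producing partner of a matched IDH1 knockdown line; nearly all actives have a fitted effect of over 55% in size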
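Read-out is CellTiter-Glo luminescence after 10 minutes at room temperature, following 48 hours' compound treatment of HT-1080-NT cells (750 cells/well, RPMI, 5% FBS, 37 degrees C).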
HT1080 IDH1KD tx: HT-1080 IDH1 knockdown cell toxicity (counter line); HT-1080 IDH1 knockdown viability, ATP luminescence, 48 h; Potency, µM (doses to about 46.1 µM), most hits filed as cytotoxic; hit rate 2% among 360,000; AID 686971
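% activity derives from luminescence (CellTiter-Glo), normalised to DMSO and no-cell wells. HT-1080-IDH1KD cells, 750/well, had 48 h compound exposure at 37 °C.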
KB-3-1 tox: kills parental KB-3-1 adenocarcinoma cells. Potency, µM (doses to about 46.1 µM), actives largely listed as cytotoxic. hit rate 1.4% among 400,000. AID 1347075. KB-3-1 viability, CellTiter-Glo ATP luminescence, 72 h; also: nearly all actives have a fitted effect of over 60% in size
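Cytotoxicity in the drug-sensitive parental line KB-3-1 was scored as loss of CellTiter-Glo luminescence following 72 h incubation with compound. Values come from curve fitting of normalized concentration-response data.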
KB-V1 MDR tox: KB-V1 MDR subline cytotoxicity | AID 1347076 | hit rate 3.4% among 400,000 | Potency, µM (titrated, usually from 46.1 µM), actives largely listed as cytotoxic | KB-V1 MDR cells viability, CellTiter-Glo, 72 h; also: nearly all actives have a fitted effect of over 60% in size
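Following 72 h at 37 degrees C with compound, KB-V1 cell viability was read by CellTiter-Glo luminescence, medium being phenol-red-free DMEM plus 10% FBS; concentration-response parameters came from normalized, curve-fitted qHTS data.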
IL1B secr inh: blocks inflammasome-driven IL-1 beta release; hit rate 4.7% among 360,000; THP-1 LPS/ATP IL-1B secretion, AlphaLISA, 16 h; active compounds read low; AID 743279; activity change, % at 57.5 µM; in the data active = activity change below about -50%; inconclusive = mostly about -30% to -49%
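Secreted IL-1B measured by AlphaLISA bead assay after 16 h compound exposure of THP-1 cells; compounds (final up to 57.5 uM) added 1 h before LPS (250 ng/mL) and ATP (1.25 mM) stimulation; lower signal means less secretion.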
Hits are given with their value; - = inactive; ? = inconclusive; . = not tested or not shown. Unless noted, calls follow the shape of the dose curve; as a rule, active = well fitted curve in the direction sought with a large enough effect; inconclusive = small, poorly fitted or top-dose-only effect, or another doubt; inactive = no such curve, though single readings can be large; an effect the other way counts as inactive or inconclusive.

SMILES	HT1080NT lethal	HT1080 IDH1KD tx	KB-3-1 tox	KB-V1 MDR tox	IL1B secr inh
CCN(CC)CCOc1ccc(/C(=C(\Cl)c2ccccc2)c2ccccc2)cc1	4.6µM	15µM	?	-	-
COc1ccc(Br)cc1CN1CCN(Cc2c[nH]c3ccccc23)CC1	?	21µM	-	?	-74
CCOC(=O)c1c(C)[nH]c(C(=O)N2CCN(c3ccc(OC)cc3)CC2)c1C	-	-	-	-	-
O=C1CNC(=S)N1Cc1ccc(F)cc1	-	-	-	-	-
CC(=O)c1ccc(-c2cnc3c(NC=O)cc(-c4ccc(N5CCN(C)CC5)cc4)cn23)cc1	26µM	?	-	-	-
Cc1cc(NS(=O)(=O)c2ccc(Nc3nc(-c4ccc(O)cc4)cs3)cc2)no1	-	-	-	-	-
O=C(C[n+]1cc(Br)cc2ccccc21)c1ccc(Br)cc1	-	-	?	-	-66
CCOC(=O)C(=NC(C)CC)NNc1ccc(Br)cc1 (stereo unspecified)	16µM	?	-	-	-
COc1ccc(N2C(=O)CCSC23C(=O)N(Cc2ccc(F)cc2)c2ccccc23)cc1 (stereo unspecified)	.	.	-	-	.
OCCCn1c(CCCNc2nc(-c3cccc(Br)c3)cs2)nc2cc(Cl)c(N3CCCCC3)cc21	18µM	?	-	-	-
CC(=O)Nc1cccc(-c2ccnc3c2CC(C(=O)Nc2ccc(Cl)cc2)O3)c1 (stereo unspecified)	?	21µM	?	?	?
Cc1cc2ccccc2nc1SCC(=O)N1c2ccccc2CC1C (stereo unspecified)	-	-	-	-	-
CC(=O)N(C(C)=O)n1c(C)nc2sc3c(c2c1=O)CCCC3	?	?	-	?	-
Cn1c(SCC(=O)Nc2nccs2)nnc1C1CC1	-	-	-	?	-
COc1ccc(C(N)c2csc(Nc3nncc4ccccc34)n2)cc1 (stereo unspecified)	?	?	-	?	-
c1csc(-c2csc3ncnc(NCCCN4CCOCC4)c23)c1	?	?	?	3.3µM	-
O=C(N/N=C/c1cc(Br)ccc1O)C(=O)Nc1ccccc1OC(F)(F)C(F)F	1.4µM	0.89µM	?	?	-
NC(=O)c1ccc(/C=N/O)nc1	-	-	-	-	-
CCOC(=O)c1cccc(NC(=O)CCS(=O)(=O)c2ccc3c(c2)CC(=O)N3C)c1	.	.	-	?	.
COc1cccc(/C=N/Nc2nc3ccccc3n3cnnc23)c1O	-	?	?	6.5µM	-112
C=CCNCCCCOc1ccccc1-c1ccccc1	?	?	-	-	-85
CN(C(=O)CN1C(=O)NC(c2ccccc2)(c2ccccc2)C1=O)C1CCS(=O)(=O)C1 (stereo unspecified)	-	-	-	-	-
CCN(CC)CCNC(=O)c1ccc(NC(=O)c2ccccc2-c2ccc(C(F)(F)F)cc2)cc1	23.1µM	18.4µM	-	-	-66.9
N#C/C(=C\c1cccnc1)c1nc2ccccc2[nH]1	?	?	?	23.1µM	-
COc1ccc(S(=O)(=O)N2CCOCC2)cc1NC(=O)c1cc2c(s1)CCCC2	-	-	-	-	-
SMILES	HT1080NT lethal	HT1080 IDH1KD tx	KB-3-1 tox	KB-V1 MDR tox	IL1B secr inh
Cc1cccc(CN2CCN(C(=O)CCl)CC2)c1	-	?	?	?	-106.0
O=C(c1cc(-c2ccc(O)cc2)on1)N1CCN(c2ccc(F)cc2)CC1	?	-	?	-	-
CCCN1Cc2cccc(C(=O)Nc3cc(C)cc(C)c3)c2C1=O	.	.	-	-	.
Cc1cnc(C)c(Nc2nc(C(N)Cc3ccc(F)cc3)cs2)n1 (stereo unspecified)	21µM	?	-	-	-
Cc1csc(SC(C)c2nc3scc(-c4ccccc4)c3c(=O)[nH]2)n1 (stereo unspecified)	-	-	?	9.2µM	-
Cc1ccc(CN2CCN(CCCn3cnc4c(OCc5ccccc5)ncnc43)CC2)cc1	-	-	-	-	-53.7
CS(=O)(=O)N1CCc2cc(S(=O)(=O)N3CCN(Cc4ccc5c(c4)OCO5)CC3)ccc21	-	-	-	20.6µM	-
O=C(Nc1ccc(Br)cc1Cl)c1ccc(OCC2CCCO2)cc1 (stereo unspecified)	-	-	-	?	-81
Cc1ccc(NC(=O)COC(=O)C2CC2(Cl)Cl)cc1C (stereo unspecified)	-	-	-	-	-
O=C(CC1Sc2ccccc2NC1=O)NNc1ccc(F)cc1 (stereo unspecified)	?	7.31µM	.	.	-
CC1=Nc2cc(C(=O)NCCCOC(C)C)ccc2Sc2ccccc21	?	8.2µM	?	?	-
COc1cc(CNc2ccc(S(N)(=O)=O)cc2)ccc1OCc1ccccc1F	-	-	?	-	-
CCOC(=O)c1sc(SCC(=O)Nc2ccc(N(C)C)cc2)nc1N	-	?	-	-	-67
O=C(O)/C=C/C(=O)Nc1ccccc1C(=O)OCC(=O)c1ccc2c(c1)OCCO2	-	-	-	-	-75
C=CCC[C@H](Cc1ccc(F)cc1)C(=O)O[C@H](CNC(=O)[C@@H](CC=C)CC(=O)N(CCO)Cc1ccccc1)c1ccccc1	?	?	-	-	-58
COc1ccc(S(=O)(=O)NCCc2sc(-c3cccc(F)c3)nc2C)cc1	.	.	-	-	.
Cc1ccc(Nc2nc(N)nc(CSC(=S)N3CCOCC3)n2)c(C)c1	-	-	-	8.2µM	?
OCc1ccc(O)c2ncccc12	?	?	?	?	-
COc1ccc(C(=O)N[C@H](C(=O)NC2CCCCC2)C(C)C)cc1	-	-	-	-	-
COc1ccc(CN2CCC(C(=O)Nc3ccc(Oc4ccccc4)nc3)CC2)cc1F	-	-	?	?	-
CC12CCC(C(=O)N3CCCc4ccccc43)(CC1=O)C2(C)C (stereo unspecified)	-	-	-	16µM	-
CCCCOc1ccc(S(=O)(=O)Nc2ccc(NC(C)=O)cc2)cc1	-	-	?	20.6µM	-

Screening results deposited in PubChem BioAssay by National Center for Advancing Translational Sciences (NCATS).
